Measurements reported in paper PMC13494018.

B1: design_623_6e2e8b1f-5d9a-4413-9869-27a184816b12_1942_dldesign_0_cycle1_af2pred (protein)
chain: AAAAATVAANAALAMAKKALEIAERAKKAGEEAPELAQSALQALDVAEALIAYATAISAAADAATKAKLAEAKKVVKEAREIAEKVIK
B2: design_623_6e2e8b1f-5d9a-4413-9869-27a184816b12_287_dldesign_0_cycle1_af2pred (protein)
chain: AAAAKAALAAAKAKADEVAKYAEEVDPELGKEIKAKQADLTKAAQDGLAISPALAKGAANMLAAYAESAKKKAEKLAKEK
B3: design_623_6e2e8b1f-5d9a-4413-9869-27a184816b12_1170_dldesign_0_cycle1_af2pred (protein)
chain: MSQAVLNTAKIAIETAGRSSPEEAKKLVEQAVDIASSASDENKKELVKYAKELAKKDPSSKEFYEAAAKKIEATL
B4: design_623_6e2e8b1f-5d9a-4413-9869-27a184816b12_1352_dldesign_0_cycle1_af2pred (protein)
chain: AAEARKAEAVARAKAAAQNAKLVAEGAGEAFAAEAAEVAALAKQAATSTAEEAEKLAEQAAAKTVAMTRAAIALHAAA
B5: design_623_6e2e8b1f-5d9a-4413-9869-27a184816b12_681_dldesign_0_cycle1_af2pred (protein)
chain: MEEIKEKAKELAETVEAIGEELAKFGLETGNENAITAGVNTAKHVAKYAERLSPEAGKIAEKTKEKVEKLGKKAKAEIAA
B6: design_623_6e2e8b1f-5d9a-4413-9869-27a184816b12_824_dldesign_0_cycle1_af2pred (protein)
chain: MEEKIKEAEKLYLEGLKAAGAAHAAIVKGDVAAAKKALEKLKEIAEKLKELGKESEEAKKIAENAEKLYEVTKAAVDAAAAA
B7: design_623_6e2e8b1f-5d9a-4413-9869-27a184816b12_254_dldesign_0_cycle1_af2pred (protein)
chain: DDLTQAQIALAAAQALIKNAKAVLEDKSASEETLKSAAEAMEVAIQLAKQAEKLAKKADPELAKKAKEVKKEAEKVKKELEKKI
B8: design_623_6e2e8b1f-5d9a-4413-9869-27a184816b12_1669_dldesign_0_cycle1_af2pred (protein)
chain: SSALQTVKGYLALGKVAATAIRSGKVELGKELAEAAIKGALEAGKEHPEVAEEAEKAAEEIRKITEEALEEVEEA
B9: design_623_6e2e8b1f-5d9a-4413-9869-27a184816b12_262_dldesign_0_cycle1_af2pred (protein)
chain: GAAEARAQAEKTFAEAIEVGKEALKEAEKLKEKDKEKAEKYIKKINELLHELFRAMALSMTDPEAGLKAIEEQLKKLKEVLKEIKE
B10: design_623_6e2e8b1f-5d9a-4413-9869-27a184816b12_1303_dldesign_0_cycle1_af2pred (protein)
chain: AAAQADALTARGKELYAEGKKKYKEGKKEEAAKLFFEAANDYMRAASLYSKVDPAQAVAALEQMEKAIEEYKKAKE
B11: design_623_6e2e8b1f-5d9a-4413-9869-27a184816b12_258_dldesign_0_cycle1_af2pred (protein)
chain: ASEAAAQTITRGVAELRERFADLSPEALAALAAAQQAALLAAIQGDFEAAAAEVVRGAEAVGAISPHTEEIRALGRATAERILALA
B12: design_623_6e2e8b1f-5d9a-4413-9869-27a184816b12_1572_dldesign_0_cycle1_af2pred (protein)
chain: KAEEVVKIVREAAREAKKDPEKAKEYANRALGALLDLAKAGSQEAALVASQGAAKIAKKITSGASAEEIAKALEEAAKKVEEAAKKE
B13: design_623_6e2e8b1f-5d9a-4413-9869-27a184816b12_1242_dldesign_0_cycle1_af2pred (protein)
chain: AAARRTALGLQRGASVIAYAKEVGVPEAGRRAGLLVVLALAGGAALGAAAAAAAEALAEELAAAGYPGFGTFVRGILRAARAEAA
B14: design_623_6e2e8b1f-5d9a-4413-9869-27a184816b12_1758_dldesign_0_cycle1_af2pred (protein)
chain: AEKVKELAKKAEELAKKAEKAAKESLAKAEKYAAKADELAREVNREAQKVATSGEAGEALLKALEAQAKARKALAEAKAKAEA
B15: design_623_6e2e8b1f-5d9a-4413-9869-27a184816b12_1750_dldesign_0_cycle1_af2pred (protein)
chain: DLLEQARIAANSTVALKKTTKEILAKSTPESAEKVAEVAVELAKQAKELGKKAGTKEAKELAKKAEKAAKEAVEAVKKAKA
B16: design_623_6e2e8b1f-5d9a-4413-9869-27a184816b12_1663_dldesign_0_cycle1_af2pred (protein)
chain: GLEEFEKIVREAAEKVIENAGDPEKQREIVLEAAKKAEEAGYSATVGAGAINARVRAEGTPEAAAIAAEVYQELRDKERA
B17: design_623_6e2e8b1f-5d9a-4413-9869-27a184816b12_1798_dldesign_0_cycle1_af2pred (protein)
chain: AAAEEKTKAYEIALETAKLLTAAAALADELAATNPEAAALAAQARQLNVDLNKTAIAGELTLELAEEYLKKAKEIAARVKALAKAA
B18: design_623_6e2e8b1f-5d9a-4413-9869-27a184816b12_1233_dldesign_0_cycle1_af2pred (protein)
chain: DAATQAKVKELAEKALNGTPEEAYKATAEAFKISEQAGMEVLAAAAKGKPENAHAALSAYAAGLVAAKKAA
B19: design_623_6e2e8b1f-5d9a-4413-9869-27a184816b12_1355_dldesign_0_cycle1_af2pred (protein)
chain: AVAQQALATAQRNLERAKEYAKAGDVKAATAFATTAITLAQAVAATDPALAPQAQAIIDQAQAVIEEAKA
B20: design_623_6e2e8b1f-5d9a-4413-9869-27a184816b12_1249_dldesign_0_cycle1_af2pred (protein)
chain: AEAAKAAALEVLALAQEYYDQAKKNAAKIAPEKLKKADEAYAKALAALAAGDYGLAAHYAMLAYSYSSTGLQEA
B21: design_623_6e2e8b1f-5d9a-4413-9869-27a184816b12_569_dldesign_0_cycle1_af2pred (protein)
chain: NAAAQATVAAIVKQLRKRAEEEAGNPEIAKALKDGAEAVKEAGKKGIGAAVETLKETYAKVAELRAAQAAA
B22: design_623_6e2e8b1f-5d9a-4413-9869-27a184816b12_2057_dldesign_0_cycle1_af2pred (protein)
chain: MEVIEKLKEYGQQAIDILTGLAKAQPAVKDVAEPAAQEVREATKKAVERGEKEGEEAAKKEYEKVHALANAALARVSKLAAA
B23: design_623_6e2e8b1f-5d9a-4413-9869-27a184816b12_1541_dldesign_0_cycle1_af2pred (protein)
chain: DFFEKALKAAKAALKKAEEALEKGKEDLAAAKAAVHQAQAAYVLASGLAVAAEAAGADPKVAKEAKELAEKAKELMEQGKKLAAKLA
B24: design_623_6e2e8b1f-5d9a-4413-9869-27a184816b12_532_dldesign_0_cycle1_af2pred (protein)
chain: AAVAAAIAAGEAAIKTVEALTKQAKTATPEERKAIAEQLRAAAVTLMNAAVASSPAYSPKFGAAAVEALQAAAEAG
B25: design_623_6e2e8b1f-5d9a-4413-9869-27a184816b12_1921_dldesign_0_cycle1_af2pred (protein)
chain: SSVAAFLAAAAQAVKAAAEQGNLAAAAAFLRAAALASDPEAGKKLEALAKAAEAATAEEGKAIAKEGAKLLKELAEEVEAK
B26: design_623_6e2e8b1f-5d9a-4413-9869-27a184816b12_1704_dldesign_0_cycle1_af2pred (protein)
chain: MEEALTEAFRAVAEMNRLAEEARKANPEAAEKAEEARREMSRLAIEAARSDAETAAELAKKIKEILEKTKKVVEELA
B27: design_623_6e2e8b1f-5d9a-4413-9869-27a184816b12_1349_dldesign_0_cycle1_af2pred (protein)
chain: DRLREIAAALAKEVAEATGADPATTEKLAELLAAVLEANQQGPEAFAAAYSKLVDFTVSTGSDALLAKAGAAVSRGLRALG
B28: design_623_6e2e8b1f-5d9a-4413-9869-27a184816b12_1434_dldesign_0_cycle1_af2pred (protein)
chain: DAAAKELRERATALAGRTLLALARDPAEGERTLEEAVKELEALGKESGLEELAKEEAARLRAQYEAFRAVAEA
B29: design_623_6e2e8b1f-5d9a-4413-9869-27a184816b12_2025_dldesign_0_cycle1_af2pred (protein)
chain: GEERLLAAINEGARAILEVTAPESDAQRNAVVHAFILGMVRGPEQGLADLAAAAAALSPEVAKAAVEEATKIIERYLA
B30: design_623_6e2e8b1f-5d9a-4413-9869-27a184816b12_873_dldesign_0_cycle1_af2pred (protein)
chain: SENVKKAKALAAKSKELLEKAKKGDAETAQKALKEISKLANELAKLATSSPAADQAATNAALAVAVEAAEEASKIAREKKA
B31: design_623_6e2e8b1f-5d9a-4413-9869-27a184816b12_1571_dldesign_0_cycle1_af2pred (protein)
chain: GEEAKKLAEEGDKLAEQGKAATPQEGLALLLEAAKKYSEAARLYREAGNEEEAAKAEAKLQEVNAQLNAAAKAAIAA
B32: design_623_6e2e8b1f-5d9a-4413-9869-27a184816b12_1410_dldesign_0_cycle1_af2pred (protein)
chain: SEELRERARELREEAERAEREAREAAERGDAERVREQLRRLSRLAAEAARLANQATAAGDEETAAEANEALARAVEAMERAQEWAE
B33: design_623_6e2e8b1f-5d9a-4413-9869-27a184816b12_1575_dldesign_0_cycle1_af2pred (protein)
chain: NAGQAVADALRAATEAERAAAAVDPALAAQARALLAKAMQAAVAGDDAEAIAYAAEVRALRDEVLARAAA
B34: design_623_6e2e8b1f-5d9a-4413-9869-27a184816b12_1293_dldesign_0_cycle1_af2pred (protein)
chain: DAIRARAAEVKERAERLLEEGKRLPEIEEQVREMAESAKALADDALAAAATDPAQARLALAAAEALVRSLELLVERAKEEA
B35: design_623_6e2e8b1f-5d9a-4413-9869-27a184816b12_2159_dldesign_0_cycle1_af2pred (protein)
chain: AAAAAAKVAEAAAKAMLRTAKAILKESKASGGAKAPDALAAAEVALALADDLERQGGDPKTAEKLKKEAKAVAAEAKKVAA
B36: design_623_6e2e8b1f-5d9a-4413-9869-27a184816b12_997_dldesign_0_cycle1_af2pred (protein)
chain: EGEKLWKEAKALTDQAKALAAQAQATTDAAQAKQYAIEAAAATTEAMRLASEAARLLGPEKQEEANRLVQEATQALVAATQAAQALA
B37: design_623_6e2e8b1f-5d9a-4413-9869-27a184816b12_890_dldesign_0_cycle1_af2pred (protein)
chain: SPAARLMEATYRRLEEALEKLERAEELSPEEVLEAARLAEANARFARLAGRQAAAEEGTAEAAEAAAKAEALAEEAEEKAREARERLE
B38: design_623_6e2e8b1f-5d9a-4413-9869-27a184816b12_1445_dldesign_0_cycle1_af2pred (protein)
chain: EEAVLERIRALGEEGAALFQAAIKAAVAGDVAAAEALLKAGREKFEEAIALGEATSPRARELAEEVRRRMEAGEKIAQLAIEGAKA

Biological target: CD276, Q5ZPR3
Sequence (Q5ZPR3 whole entry): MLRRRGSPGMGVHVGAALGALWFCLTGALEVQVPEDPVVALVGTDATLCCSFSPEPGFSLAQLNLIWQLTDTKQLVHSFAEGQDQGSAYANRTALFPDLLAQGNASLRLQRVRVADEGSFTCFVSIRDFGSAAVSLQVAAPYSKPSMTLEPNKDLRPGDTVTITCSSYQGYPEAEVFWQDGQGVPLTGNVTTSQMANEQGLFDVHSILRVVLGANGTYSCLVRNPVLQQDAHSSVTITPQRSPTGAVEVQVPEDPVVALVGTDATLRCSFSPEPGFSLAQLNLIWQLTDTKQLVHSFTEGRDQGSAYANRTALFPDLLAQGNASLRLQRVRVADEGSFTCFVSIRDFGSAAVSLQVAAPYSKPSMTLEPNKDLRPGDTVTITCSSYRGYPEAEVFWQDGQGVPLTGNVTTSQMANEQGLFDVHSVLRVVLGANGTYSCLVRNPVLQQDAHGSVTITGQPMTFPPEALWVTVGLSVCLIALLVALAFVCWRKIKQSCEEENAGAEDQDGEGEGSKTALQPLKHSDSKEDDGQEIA

Binding in a display sort, inactive:
B1 not found
B2 not found
B3 not found
B4 not found
B5 not found
B6 not found
B7 not found
B8 not found
B9 not found
B10 not found
B11 not found
B12 not found
B13 not found
B14 not found
B15 not found
B16 not found
B17 not found
B18 not found
B19 not found
B20 not found
B21 not found
B22 not found
B23 not found
B24 not found
B25 not found
B26 not found
B27 not found
B28 not found
B29 not found
B30 not found
B31 not found
B32 not found
B33 not found
B34 not found
B35 not found
B36 not found
B37 not found
B38 not found
